High-throughput results from PubChem.
Most compounds without a hit are left out; they make up all but 3.1% or so of the library.
Tau ThT inhib – tau fibrillization inhibition (ThT binding); P10636; recombinant tau K18 P301L, heparin-induced fibrillization, ThT fluorescence; Potency, µM (series often up to 57.4 µM), for the others: top-dose activity, negative = inhibition, most hits filed as inhibitors; hit rate 2.1% among 270,000; also: nearly all actives have a fitted effect of over 55% in size
Target sequence (P10636 561-689 P618L limits assumed): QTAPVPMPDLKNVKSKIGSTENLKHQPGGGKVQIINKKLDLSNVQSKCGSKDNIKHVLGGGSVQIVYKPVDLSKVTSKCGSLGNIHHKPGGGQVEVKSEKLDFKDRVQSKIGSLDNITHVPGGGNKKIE
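Heparin-induced (20 uM) aggregation of recombinant human K18 P301L tau, 15 uM unlabeled with 0.24 uM labeled, pH 7 acetate buffer, 6 hr at 37 C with compound. Fibrils quantified by 30 uM ThT fluorescence after 1 hr ambient incubation.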
TR SRC2 fluor cs – Texas Red fluorescence interference in TRb-SRC2 counter-screen | TRb/SRC2 Texas Red total fluorescence interference | Potency, µM (highest dose often 106 µM), without a hit: at the highest dose fluorescence change, negative = quenching | hit rate 0.29% among 280,000 | AID 1479; active = well fitted curve in either direction with a large enough effect; inconclusive = small, poorly fitted or top-dose-only effect
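Human TRβ ligand-binding domain (0.6 uM) and Texas Red SRC2 peptide (20 nM) in Tris buffer with 1 uM T3 and 5% DMSO were incubated with pinned compound for 5 hr at ambient temperature. Total fluorescence was computed as S + 2P (555/632 nm).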
Tau fluor cs – counter-screen for tau fibril formation inhibitors; tau K18 P301L Alexa594 fluorescence, heparin fibrillization; Potency, µM (doses to about 57.7 µM), inactives show top-dose activity change, negative = decrease; hit rate 0.93% among 280,000; also: nearly all actives have a fitted effect of over 55% in size
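Human tau K18 P301L (15 uM unlabeled, 0.24 uM Alexa 594-labeled) in 100 mM sodium acetate pH 7 with 20 uM heparin, 6 hr at 37 C. ThT 30 uM added, 1 hr ambient; Alexa 594 FP and total fluorescence read at 555/632 nm.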
TRb-SRC2 inh – inhibitors of human thyroid hormone receptor beta-SRC2 interaction; hit rate 0.065% among 280,000; P10828; TRbeta-SRC2 peptide binding, fluorescence polarization; receptor liganded with 1 µM T3; AID 1469; Potency, µM (doses to about 106 µM), inactives show at the highest dose activity change, negative = inhibition, usual class: inhibitors;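 also: plate controls were bound peptide for no effect and peptide without receptor for full effect; nearly all actives have a fitted effect of over 50% in size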
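Each compound concentration gave % activity, normalized to unbound and bound Texas Red SRC2 controls, from polarization read after 5 hr ambient incubation with T3-loaded human TRb LBD.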
Tau fibril FP – inhibitors of human tau fibril formation | K18 P301L tau heparin fibrillization, Alexa594 FP, 6 h | hit rate 0.39% among 280,000 | Potency, µM (top dose mostly 57.7 µM), for the others: at the top dose activity, negative = inhibition, usual class: inhibitors; also: nearly all actives have a fitted effect of over 55% in size
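Human tau K18 […] P301L fragment, 15 uM unlabeled plus 0.24 uM Alexa 594-labeled tau (final), with compound and 20 uM heparin in 100 mM sodium acetate pH 7; 6 hr at 37 C, then Alexa 594 FP read.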
Starred values were filed as active, the others as inactive; [ ] = remark or other dose. Unless noted, calls follow the shape of the dose curve; as a rule, active = well fitted curve in the direction sought with a large enough effect; inconclusive = small, poorly fitted or top-dose-only effect, or another doubt; inactive = no such curve, though single readings can be large; an effect the other way counts as inactive or inconclusive. Unless noted, % is scaled to controls: 0 for no effect and ±100 for the full control effect; potency is read from the fitted curve at half-maximal effect.

Results for CCn1c(CN2CCCCC2)nc2cc(NC(=O)c3ccccc3[N+](=O)[O-])ccc21 ?
Tau ThT inhib: -1%; TR SRC2 fluor cs: -6%; Tau fluor cs: -10%; TRb-SRC2 inh: -4%; Tau fibril FP: -4%

How did COc1ccc2nc(NC3=NCCC3)sc2c1 do in these assays?
Tau ThT inhib: -12%; TR SRC2 fluor cs: -6%; Tau fluor cs: -2%; TRb-SRC2 inh: -3%; Tau fibril FP: 4%

Results for CC(=O)Nc1ccc(NS(=O)(=O)c2ccc3[nH]c4c(c3c2)CCCCC4)cc1 ?
Tau ThT inhib: inconclusive; TR SRC2 fluor cs: -1%; Tau fluor cs: 16µM*[quencher]; TRb-SRC2 inh: 3%; Tau fibril FP: -6%

What do the screens show for `O=C(O)CCC(NC(=O)C1CCCN1C(=O)OCc1ccccc1)C(=O)O` (stereo unspecified)?
Tau ThT inhib: -11%; TR SRC2 fluor cs: 0%; Tau fluor cs: -15%; TRb-SRC2 inh: -2%; Tau fibril FP: -11%

What do the screens show for `CCOc1ccc(/C=C2\SC(=S)NC2=O)cc1OC`?
Tau ThT inhib: inconclusive; TR SRC2 fluor cs: -7%; Tau fluor cs: -18%; TRb-SRC2 inh: 3%; Tau fibril FP: -4%

How did N#C/C(=C\c1ccc(O)c(O)c1)C(=O)OCCc1cccs1 do in these assays?
Tau ThT inhib: 14µM*; TR SRC2 fluor cs: -4%; Tau fluor cs: 18µM*[quencher]; TRb-SRC2 inh: 7%; Tau fibril FP: 13%

Results for c1ccc2sc(NCC3CCCO3)nc2c1 (stereo unspecified) ?
Tau ThT inhib: 5%; TR SRC2 fluor cs: -1%; Tau fluor cs: -1%; TRb-SRC2 inh: 0%; Tau fibril FP: -3%

What do the screens show for `N#Cc1c(/N=C/c2cccs2)sc2c1CCCCC2`?
Tau ThT inhib: 3.2µM*; TR SRC2 fluor cs: -1%; Tau fluor cs: -26%; TRb-SRC2 inh: -5%; Tau fibril FP: -6%

What do the screens show for `O=C(/C=C/c1ccc(O)c(O)c1)OCCc1ccccc1`?
Tau ThT inhib: inconclusive; TR SRC2 fluor cs: -21%; Tau fluor cs: 11µM*[quencher]; TRb-SRC2 inh: 5%; Tau fibril FP: inconclusive

How did COc1ccc(-c2cc(-c3c(O)c(OC)c4occc4c3OC)[nH]n2)cc1 do in these assays?
Tau ThT inhib: 11µM*; TR SRC2 fluor cs: -11%; Tau fluor cs: 13µM*[quencher]; TRb-SRC2 inh: 10%; Tau fibril FP: 14%

Results for O=C(NCCc1nc2ccccc2[nH]1)c1ccc([N+](=O)[O-])cc1 ?
Tau ThT inhib: inconclusive; TR SRC2 fluor cs: -2%; Tau fluor cs: -4%; TRb-SRC2 inh: -5%; Tau fibril FP: 3%

Results for COc1cc([N+](=O)[O-])cc(/C=N\NC(=O)C2COc3ccccc3O2)c1O (stereo unspecified) ?
Tau ThT inhib: 10µM*; TR SRC2 fluor cs: -5%; Tau fluor cs: -26%; TRb-SRC2 inh: 1%; Tau fibril FP: 0%

How did CC1(C)CC(=O)C2=C(C1)N(c1ccc(F)cc1)C(N)=C(C#N)C2c1cccs1 (stereo unspecified) do in these assays?
Tau ThT inhib: -2%; TR SRC2 fluor cs: 1%; Tau fluor cs: -9%; TRb-SRC2 inh: 7%; Tau fibril FP: 3%

Results for COc1cccc(N2C(=O)N(CC(=O)NCc3cccc(OC)c3OC)c3ccccc3S2(=O)=O)c1 ?
Tau ThT inhib: 14%; TR SRC2 fluor cs: -2%; Tau fluor cs: -1%; TRb-SRC2 inh: -7%; Tau fibril FP: -10%

How did O=C(N/N=C/c1cccc([N+](=O)[O-])c1)C1COc2ccccc2O1 (stereo unspecified) do in these assays?
Tau ThT inhib: -9%; TR SRC2 fluor cs: 0%; Tau fluor cs: -11%; TRb-SRC2 inh: 0%; Tau fibril FP: 2%

How did O=C1c2ccccc2-c2onc3ccc(Oc4ccccc4)c1c23 do in these assays?
Tau ThT inhib: 4.5µM*; TR SRC2 fluor cs: 2%; Tau fluor cs: 6.3µM*[quencher]; TRb-SRC2 inh: -4%; Tau fibril FP: inconclusive

Results for CCN(CC)c1ccc(/C=c2\sc3nnc(-c4ccccc4Cl)n3c2=O)cc1 ?
Tau ThT inhib: 7.1µM*; TR SRC2 fluor cs: 4%; Tau fluor cs: -14%; TRb-SRC2 inh: 10%; Tau fibril FP: -4%
